# PubChem BioAssay (NCATS)
# “And” between values parts separate entries of the source, which are not always exact repeats. Equal values may be shown once. Records with an inconclusive call do not appear. The source made the active and inactive calls. Unless noted, calls follow the shape of the dose curve; as a rule, active = well fitted cell-killing curve with a large enough effect; inconclusive = small, poorly fitted or top-dose-only effect, or effect the other way; inactive = flat fitted curve, though single readings scatter. *1 amine or outer side, *2 acyl side, *3 side chain or, on linkers, in order; H or OH if unused. Where a SMILES comes first, the peptide text is derived from it. Bridges are numbered along the chain shown (N, C = ends). Roman numbers before positions name the chains, in order. [ ]: non-standard residue; d: D form. ξ: configuration not given here. Actinocin(9to1) = Cc1c2oc3c(C)ccc(C(=O)[*:1])c3nc-2c(C(=O)[*:2])c(N)c1=O; ξNMeV = CNC(C(=O)O)C(C)C; ξV = CC(C)C(N)C(=O)O; Sar = CNCC(=O)O
# Assay: qHTS assay for cell viability of HEK293 cells (AID 743288); also: % is scaled to controls: 0 for no effect and ±100 for the full control effect; nearly all actives have a fitted effect of over 50% in size
# Conditions: ATP luminescence (CellTiter-Glo), 18 h, stronger effect = lower value
# In short: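 Quantitative high-throughput screen: compounds were pinned onto parental HEK293 cells (2,000 per well) after a minimum 5 h settling at 37 C, incubated 18 h at 37 C, and intracellular ATP measured by luciferase luminescence.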
row,SMILES,max response
1,CCCCC/C=C\C/C=C\CCCCCCCC(=O)O,-9.3% (inactive) and -9.38% (inactive)
2,IC(I)I,-1.78% (inactive) and -16.4% (inactive)
3,Cc1ccccc1,1.99% (inactive) and 6.48% (inactive)
4,C[C@H]1C[C@H]2[C@@H]3CCC4=CC(=O)C=C[C@]4(C)[C@@]3(F)[C@@H](O)C[C@]2(C)[C@@]1(O)C(=O)CO,-14.2% (inactive)

# Assay: qHTS assay for cell viability of the p53RE-bla HCT-116 cell line (AID 743292); also: % is scaled to controls: 0 for no effect and ±100 for the full control effect; nearly all actives have a fitted effect of over 55% in size
# Conditions: p53RE-bla HCT-116 viability, ATP luminescence, 16 h; series mostly up to 95 µM; activity change, negative = cytotoxicity: at the top concentration
# In short: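 Viability of compound-treated p53RE-bla HCT-116 cells is taken from ATP-dependent luciferase luminescence. Treatment lasts 16 h at 37 C after a 5 h settling period; detection follows 30 min at room temperature.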
SMILES,outcome,"activity change, negative = cytotoxicity"
CC(O)CO (configuration not stated),inactive,–
O=S(=O)(O)O,inactive,–
CC1=CCC(C(C)(C)O)CC1 (configuration not stated),–,2.9% (inactive)
CC1=C(/C=C/C(C)=C/C=C/C(C)=C/CO)C(C)(C)CCC1,inactive,–
CC(C)=O,–,-5.82% (inactive)
O=C(O)CCC(=O)C(=O)O,–,-1.65% (inactive)
CCOc1ccc2c(c1)C(C)=CC(C)(C)N2,inactive,–
CC1=C2[C@@H]([C@H](C)CC[C@H]2/C=C(\C)C(=O)O)[C@H](O)C1,–,-1.41% (inactive)
CCCCC(CC)COC(=O)CC(C(=O)OCC(CC)CCCC)S(=O)(=O)O (configuration not stated),–,18.6% (inactive)
CCCCCCCC/C=C\CCCCCCCC(=O)O,inactive,–
CCOC(C)=O,–,1.29% (inactive)
Nc1ccn([C@H]2CS[C@@H](CO)O2)c(=O)n1,–,0.719% (inactive)
O=C(O)CN(CCN(CC(=O)O)CC(=O)O)CC(=O)O,inactive,–
CC1(C)C(C=C(Cl)Cl)C1C(=O)OCc1cccc(Oc2ccccc2)c1 (configuration not stated),inactive,–
CCCCCCCC(=O)O,inactive,–
CCCCC/C=C\C/C=C\CCCCCCCC(=O)O,inactive,–
IC(I)I,inactive,–
Cc1ccccc1,inactive,–
C[C@H]1C[C@H]2[C@@H]3CCC4=CC(=O)C=C[C@]4(C)[C@@]3(F)[C@@H](O)C[C@]2(C)[C@@]1(O)C(=O)CO,–,-8.7% (inactive)

# Assay: qHTS profiling for inhibitors of Plasmodium falciparum (3D7) proliferation (AID 743322; call rule not given here;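 also: infected erythrocytes exposed to compound for 72 h before lysis; 100% = DMSO vehicle wells and 0% = 0.29 µM artemisinin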)
# Conditions: P. falciparum 3D7 proliferation; at 28.7 µM (top of the series) unless noted
# In short: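 Parasite DNA was quantified by SYBR Green I fluorescence (ex 485, em 535 nm) after overnight lysis in saponin/Triton buffer at room temperature. Cultures at 0.3% parasitemia and 2.5% hematocrit were first exposed to compound for 72 h at 37 C; signals were normalised to artemisinin (0.29 uM) and vehicle wells.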
row,SMILES,remaining parasite growth % (stronger effect = lower value)
1,NC(=O)Nc1cc(-c2ccc(CN3CCOCC3)c(F)c2)sc1C(=O)N[C@H]1CCCNC1,3.88%
2,CC[C@@H](C(=O)O)C1CC[C@H](C)C([C@@H](C)[C@H](O)[C@H](C)C(=O)[C@H](CC)C2O[C@]3(C=C[C@@H](O)[C@]4(CC[C@@](C)(C5CC[C@](O)(CC)[C@H](C)O5)O4)O3)[C@H](C)C[C@@H]2C)O1 (some centres not stated),-3.05%
3,CCC1(Cc2ccc(N)cc2)CCC(=O)NC1=O (configuration not stated),99.6% [at 57.5 µM]
4,CC(NC(=O)Cc1cc(F)cc(F)c1)C(=O)NC(C(=O)OC(C)(C)C)c1ccccc1 (configuration not stated),103%
5,"Cc1c2oc3c(C)ccc(C(=O)N[C@@H]4C(=O)NC(C(C)C)C(=O)N5CCC[C@H]5C(=O)N(C)CC(=O)N(C)C(C(C)C)C(=O)O[C@@H]4C)c3nc-2c(C(=O)N[C@@H]2C(=O)NC(C(C)C)C(=O)N3CCC[C@H]3C(=O)N(C)CC(=O)N(C)C(C(C)C)C(=O)O[C@@H]2C)c(N)c1=O (some centres not stated) (I: T[ξV]P[Sar][ξNMeV] / II: T[ξV]P[Sar][ξNMeV]; ester I:1-I:C, II:1-II:C; linker I:N-II:N via Actinocin(9to1))",-2.78%
6,CCC1(O)CC2CN(CCc3c([nH]c4ccccc34)[C@@](C(=O)OC)(c3cc4c(cc3OC)N(C=O)[C@H]3[C@](O)(C(=O)OC)[C@H](OC(C)=O)[C@]5(CC)C=CCN6CC[C@]43[C@@H]65)C2)C1 (some centres not stated),8.01%
7,O=c1cc(C2=CC=CC3Sc4ccccc4SC23)oc(N2CCOCC2)c1 (configuration not stated),90.9%
8,C[C@@H]1CCN(C(=O)CC#N)C[C@@H]1N(C)c1ncnc2[nH]ccc12,95.6%
9,Cc1nnc(C(C)C)n1C1CC2CCC(C1)N2CC[C@H](NC(=O)C1CCC(F)(F)CC1)c1ccccc1 (some centres not stated),111%
10,CNC1CCN(C(Cc2cccc(-c3ccncc3)c2)C(=O)c2sc3c(F)ccc(F)c3c2Cl)CC1 (configuration not stated),0.218%
11,CN(NC(=O)CC(=O)NN(C)C(=S)c1ccccc1)C(=S)c1ccccc1,2.19% [at 57.5 µM]
12,O=C(O)CC/C=C\CC[C@H]1[C@@H](N2CCCCC2)[C@@H](O)C[C@@H]1OCc1ccc(-c2ccccc2)cc1,58.6%
13,CCCCCCCCCCCCCCCCCCOP(=O)([O-])OC1CC[N+](C)(C)CC1,98.6% [at 18.4 µM]
14,COC(=O)C1=C(C)NC(C)=C(C(=O)OCCCN2CCC(c3ccccc3)(c3ccccc3)CC2)[C@H]1c1cccc([N+](=O)[O-])c1,-1.45%
